SARS PLpro yeast: inhibitors of SARS-CoV papain-like protease in yeast; AID 485353; 330,000 tested, 0.19% active; S. cerevisiae expressing SARS-CoV PLpro, growth rescue; Potency, µM (top dose mostly 32.9 µM), inactives show at the top dose activity, positive = growth rescue, usual class: activators; note: potency is the fitted concentration of half-maximal effect; 0% is about no effect; nearly all actives have a fitted effect of over 55% in size
Shiga toxin inh: inhibitors of Shiga toxin in Vero cells; Vero cells, Shiga toxin protein synthesis inhibition reporter; 290,000 tested, 9.2% active; inhibition, % at 38.7 µM; in the data active = inhibition mostly above about 28%, no sharp cut-off; inactive = mostly below about 43%; note: 0% is about no effect
CHX counter-1: affects cycloheximide protein synthesis inhibition readout, counter-screen. cell reporter, cycloheximide protein synthesis inhibition counterscreen. max response, %. 300,000 tested, 12% active; in the data active = max response mostly above about 13%, no sharp cut-off; inactive = mostly below about 14%; note: read at 38.3 µM for the half of the compounds with a filed dose; 0% is about no effect
NS1 inh: influenza NS1 inhibition. Potency, µM (doses to about 46.1 µM), inactives show top-dose activity, positive = more growth. 270,000 tested, 0.4% active; note: potency is the fitted concentration of half-maximal effect; actives are rising curves; nearly all actives have a fitted effect of over 50% in size
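OD600 was taken as the measure of yeast growth restored by compound in an NS1-expressing S. cerevisiae strain. Cells had been washed out of glucose medium and diluted 1:100 into galactose -URA medium, pH 6.0.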
CHX counter-2: protein synthesis counter-screen activity for Shiga toxin hits; shares compounds with Shiga toxin inh; Cycloheximide counterscreen, protein synthesis reporter, Shiga toxin assay; Potency, µM (doses to about 38.3 µM), for the others: at the top dose activity (activation), usual class: activators; 510 tested, 3% active; AID 2318; note: potency is the fitted concentration of half-maximal effect; 0% is about no effect
Starred values were filed as active, the others as inactive. The list is not random: actives were taken first. Their share in the collection is about 12%. Unless noted, calls come from the whole dose curve.

Results for CC1CCN(c2ccc3nnc(CCC(=O)N4CCN(c5ccc(F)cc5)CC4)n3n2)CC1 ?
SARS PLpro yeast: inconclusive; Shiga toxin inh: -3; CHX counter-1: -2; NS1 inh: -8%

How did N#Cc1ccc(N=c2ssnc2Cl)cc1 do in these assays?
SARS PLpro yeast: -6%; Shiga toxin inh: 28*; CHX counter-1: 2; NS1 inh: -109%; CHX counter-2: 0%

How did O=C(O)c1cc(O)ccc1NC(=O)c1cccc2ccccc12 do in these assays?
SARS PLpro yeast: 0%; Shiga toxin inh: 19; CHX counter-1: -2; NS1 inh: 0%

What do the screens show for `Cc1c(C(=O)NCC2CCCO2)oc2ccc(S(=O)(=O)N3CCCC3)cc12` (centres undefined)?
SARS PLpro yeast: 8%; Shiga toxin inh: -3; CHX counter-1: -3; NS1 inh: 0%

How did COc1ccc(NC(=O)Cn2nnc(C(=O)NCc3ccc4c(c3)OCO4)c2N)c(OC)c1 do in these assays?
SARS PLpro yeast: -5%; Shiga toxin inh: -8; CHX counter-1: -1; NS1 inh: -8%

Results for Nc1ccn([C@@H]2O[C@H](COS(=O)(=O)O)[C@@H](O)[C@H]2O)c(=O)n1 ?
SARS PLpro yeast: 5%

How did CC(=O)c1cc2c(cc1NC(=O)C1CC1)OCO2 do in these assays?
SARS PLpro yeast: inconclusive; Shiga toxin inh: 7; CHX counter-1: -2; NS1 inh: 2%

How did Cc1cccc(Cn2cc(SCC(=O)Nc3nccs3)c3ccccc32)c1 do in these assays?
SARS PLpro yeast: -6%; Shiga toxin inh: 23*; CHX counter-1: 8; NS1 inh: -3%; CHX counter-2: inconclusive

Results for O=C(Cc1ccc(F)cc1)Nc1cccc2cccnc12 ?
SARS PLpro yeast: -3%; Shiga toxin inh: 36*; CHX counter-1: -3; NS1 inh: -15%; CHX counter-2: 5%

How did O=C(/C=C/c1cn(CC(O)CN2CCCCC2)c2ccccc12)c1cccs1 (centres undefined) do in these assays?
SARS PLpro yeast: 22%; Shiga toxin inh: 32*; CHX counter-1: 5; NS1 inh: 12%; CHX counter-2: 3%

How did CC(OC(=O)C1CC(=O)N(Cc2ccco2)C1)C(=O)Nc1cccc(C#N)c1 (centres undefined) do in these assays?
SARS PLpro yeast: -4%

How did COCC(=O)OCC(=O)c1cc(C)n(-c2ccc(Br)cc2)c1C do in these assays?
SARS PLpro yeast: -9%; Shiga toxin inh: -6; CHX counter-1: -4; NS1 inh: -3%

Results for Cc1ccc(S(=O)(=O)N2CCOCC2)cc1C(=O)Nc1ccccc1N1CCOCC1 ?
SARS PLpro yeast: 0%

What do the screens show for `COCCOC(=O)c1c(C)oc2ccc(OC(=O)c3ccco3)cc12`?
SARS PLpro yeast: -56%; Shiga toxin inh: active; CHX counter-1: 12; NS1 inh: -37%; CHX counter-2: 5%

Results for O=C(C1CC(c2ccc(F)cc2)=NO1)N1CCN(c2ccccc2)CC1 (centres undefined) ?
SARS PLpro yeast: -2%; Shiga toxin inh: -11; CHX counter-1: -5; NS1 inh: -2%

How did CNC(=O)C1CC(=O)N(Cc2ccc3c(c2)OCO3)C(=Nc2ccc(OC)cc2)S1 (centres undefined) do in these assays?
SARS PLpro yeast: 2%; Shiga toxin inh: -17; CHX counter-1: -1; NS1 inh: -23%

What do the screens show for `CCC(CC)C1C(C#N)=C(N)Oc2c1c(=O)oc1ccccc21` (centres undefined)?
SARS PLpro yeast: -16%; Shiga toxin inh: -5; CHX counter-1: -2; NS1 inh: 1%

How did Cc1ccc(NC(=O)C(C)N=C2NS(=O)(=O)c3ccccc32)cc1 (centres undefined) do in these assays?
SARS PLpro yeast: -1%; Shiga toxin inh: 35*; CHX counter-1: 8; CHX counter-2: -2%

How did COc1ccc(/C=C2\CCC(C3CCCC3)C2=O)c(OC)c1 (centres undefined) do in these assays?
SARS PLpro yeast: 0%; Shiga toxin inh: 21; CHX counter-1: 10; NS1 inh: -3%

What do the screens show for `N#CCCn1c(SCC(=O)c2c[nH]c3ccccc23)nc2ccccc21`?
SARS PLpro yeast: 4%; Shiga toxin inh: -11; CHX counter-1: -4; NS1 inh: 14%

Results for O=C1c2ccccc2C(=O)c2c1ccc1c(=O)n(C3CCCCC3)[nH]c21 ?
SARS PLpro yeast: -6%; Shiga toxin inh: 27*; CHX counter-1: 5; NS1 inh: 1%; CHX counter-2: -5%

Results for CSc1nc2cc3c(cc2n1C(=O)c1ccc(C)cc1)OCCO3 ?
SARS PLpro yeast: -11%; Shiga toxin inh: 80*; CHX counter-1: 7; NS1 inh: -4%; CHX counter-2: inconclusive

What do the screens show for `CCc1ccc(C(=O)N/N=C(\C)c2cccnc2)s1`?
SARS PLpro yeast: 0%; Shiga toxin inh: -4; CHX counter-1: 7; NS1 inh: -8%

How did CC1CC(=O)Nc2ccccc2N1C(=O)Cn1cnc2ccc(Br)cc2c1=O (centres undefined) do in these assays?
SARS PLpro yeast: 1%

How did COc1ccc(NC(=O)c2ccccc2[N+](=O)[O-])cc1 do in these assays?
SARS PLpro yeast: -1%; Shiga toxin inh: 40*; CHX counter-1: 5; NS1 inh: 7%; CHX counter-2: 5%

How did CC(C)(C)c1ccc(OCCN2CCCC2)cc1 do in these assays?
SARS PLpro yeast: inconclusive; Shiga toxin inh: 21; CHX counter-1: 6; NS1 inh: -1%

How did CCOC(=O)C1CCCN(C(=O)c2cc(Nc3ccc(OC)c(OC)c3)nc3ccccc23)C1 (centres undefined) do in these assays?
SARS PLpro yeast: -9%; Shiga toxin inh: 38*; CHX counter-1: 10; NS1 inh: -35%; CHX counter-2: 4%

Results for CCCCOC(=O)c1ccc(N=Nc2c(C)c(C#N)c(O)[nH]c2=O)cc1 ?
SARS PLpro yeast: 3%; Shiga toxin inh: 47*; CHX counter-1: 8; NS1 inh: 0%; CHX counter-2: inconclusive

How did CSc1ncccc1C(=O)Nc1nc2c(C)cccc2s1 do in these assays?
SARS PLpro yeast: 8%; Shiga toxin inh: 22; CHX counter-1: 9; NS1 inh: -9%

How did O=C(CSc1nc2cc(Cl)ccc2o1)N1CCOCC1 do in these assays?
SARS PLpro yeast: -14%; Shiga toxin inh: 6; CHX counter-1: 8; NS1 inh: -47%

How did O=C(CC(c1ccccc1)c1cc(Cl)ccc1O)N1CCCC1 (centres undefined) do in these assays?
SARS PLpro yeast: -2%; Shiga toxin inh: 57*; CHX counter-1: 5; NS1 inh: -7%; CHX counter-2: -2%

Results for CC(C)C[C@H](NC(=O)[C@@H]1CCC(=O)N1)C(=O)N[C@@H](Cc1ccc(O)cc1)C(=O)N[C@@H](CCC(=O)O)C(=O)N[C@@H](CC(N)=O)C(=O)N[C@@H](CCCCN)C(=O)N1CCC[C@H]1C(=O)N[C@@H](CCCN=C(N)N)C(=O)N[C@@H](CCCN=C(N)N)C(=O)N1CCC[C@H]1C(=O)N[C@@H](Cc1ccc(O)cc1)C(=O)O ?
Shiga toxin inh: -11; CHX counter-1: -8

What do the screens show for `Cn1nccc1C(=O)Nc1sc2c(c1C#N)CCCC2`?
SARS PLpro yeast: -4%; Shiga toxin inh: 16*; CHX counter-1: 16; NS1 inh: -22%; CHX counter-2: inconclusive

Results for Cc1cc(N2CCCCCC2)nc(-c2ccccc2O)n1 ?
SARS PLpro yeast: -12%; Shiga toxin inh: 59*; CHX counter-1: 4; NS1 inh: -47%; CHX counter-2: 2%

Results for CC1CCc2c(sc3ncnc(SCC(=O)N(C)C4CCS(=O)(=O)C4)c23)C1 (centres undefined) ?
SARS PLpro yeast: -4%
